This passage reports growth results from PubChem BioAssay (NCI).

What all share (experiment): NCI-60 one-dose screen, 48 h (100 = growth as untreated, 0 = no growth, -100 = all killed)
One assay concerns SK-MEL-2 melanoma. The settings on record: 10 µM unless noted.
In a further assay the test system is EKVX NSCLC. The settings on record: 10 µM unless noted.
The test system of a further assay is SN12C renal. The settings on record: 10 µM unless noted.
For a further assay, the system named is UO-31 renal. The settings on record: 10 µM unless noted.
The next assay has as its system TK-10 renal. The note with it: 10 µM unless noted.
Another assay deals with ACHN renal. The note with it: 10 µM unless noted.
The test system of a further assay is CAKI-1 renal. The note with it: 10 µM unless noted.
In a further assay the test system is A498 renal. The note with it: 10 µM.
A further assay has as its system HL-60(TB) leukemia. The settings on record: 10 µM unless noted.
The next assay concerns CCRF-CEM leukemia. The note with it: 10 µM unless noted.

About 83,000 compounds went through this panel and 20% of them were active in at least one assay; those are over-represented in the sample as a whole.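 Cell lines were cultured in 96-well plates, exposed to a single compound concentration, and assessed for percent growth 48 hours later.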 Unmarked numbers belong to inactive results. The source made the active and inactive calls. How the source made its calls: active means growth percent below 10; inactive means the rest.

On to `O=[N+]([O-])c1ccc([Se]C2CCCCC2Cl)c([N+](=O)[O-])c1` (stereo not given), for which the growth with SK-MEL-2 melanoma is 66.5%; in the assay with EKVX NSCLC it was 46%; in the assay with SN12C renal, 59.5%; with UO-31 renal, -88.3% (active); in the assay on TK-10 renal, 102%; in the assay with ACHN renal it was 88.2%. Further, the growth is 76.7% with CAKI-1 renal, 29.4% in the assay on A498 renal, 78.8% with HL-60(TB) leukemia and 80.9% with CCRF-CEM leukemia.

Regarding `Cc1ccc(S(=O)(=O)C(Cl)(Cl)Cl)cc1`, the growth in the assay on SK-MEL-2 melanoma is 97.5%; with EKVX NSCLC it was 101%; in the assay on SN12C renal, 98.7%; with UO-31 renal it was 97.3%; with TK-10 renal, 89.5%; with ACHN renal it was 105%. The growth is 87.9% with CAKI-1 renal, 103% in the assay on A498 renal, 91.1% in the assay with HL-60(TB) leukemia and 82.7% with CCRF-CEM leukemia.

In the case of `COC1=CC(=O)O[C@@H](/C=C/c2ccc3c(c2)OCO3)C1`, the growth was -20.1% (active) with SK-MEL-2 melanoma; 114% in the assay with EKVX NSCLC; 100% in the assay on SN12C renal; 87.5% in the assay with UO-31 renal; 102% in the assay with TK-10 renal; 110% in the assay with ACHN renal. The growth in the assay with CAKI-1 renal was 107%; with A498 renal it was 59.2%; in the assay on HL-60(TB) leukemia it was 114%; with CCRF-CEM leukemia, 61.2%.

Regarding `CCCCCCCC(=O)OCC(=O)[C@]1(O)Cc2c(O)c3c(c(O)c2[C@@H](OC2CC(N)C(O)C(C)O2)C1)C(=O)c1c(OC)cccc1C3=O` (stereo not given in full), the growth in the assay on SK-MEL-2 melanoma is -48.3% (active); in the assay on EKVX NSCLC, -57.9% (active); with SN12C renal, -69.4% (active); in the assay on UO-31 renal, -83.2% (active); in the assay with TK-10 renal it was -44.5% (active); in the assay with ACHN renal, -82.9% (active). Moreover, the growth was -47.9% (active) with CAKI-1 renal, -87.6% (active) in the assay on A498 renal, -92.4% (active) with HL-60(TB) leukemia and -90.3% (active) in the assay with CCRF-CEM leukemia.

`C/C(=C\c1ccn(-c2ccc(N)cc2)n1)[C@@H]1C[C@@H]2O[C@]2(C)CCC[C@H](C)[C@H](O)[C@@H](C)C(=O)C(C)(C)[C@@H](O)CC(=O)O1`: the growth in the assay on SK-MEL-2 melanoma was 35.8%; in the assay on EKVX NSCLC it was 54.7%; with SN12C renal, 39.6%; in the assay on UO-31 renal it was 38.5%; in the assay on TK-10 renal, 54.6%; in the assay with ACHN renal it was 45.7%. Also, the growth in the assay with CAKI-1 renal was 43.2%; with A498 renal, -0.818% (active); in the assay with HL-60(TB) leukemia, 5.9% (active); in the assay on CCRF-CEM leukemia, 16.8%.

As to `COc1ccc2nc(NC(=O)COc3cc(/C=C\c4cc(OC)c(OC)c(OC)c4)ccc3OC)sc2c1`, the growth with SK-MEL-2 melanoma was 16.7%; with EKVX NSCLC, 44.7%; in the assay on SN12C renal, 45.3%; in the assay on UO-31 renal, 14.7%; in the assay on TK-10 renal, 23.6%; in the assay on ACHN renal, 42.8%. The growth was 6.25% (active) in the assay with CAKI-1 renal, -5.19% (active) in the assay with A498 renal, 25% in the assay on HL-60(TB) leukemia and 22.6% with CCRF-CEM leukemia.

With `O=C1OCC2=C1C(c1ccccc1)c1cc3c(cc1N2)OCO3` (stereo not given), the growth was 15.6% in the assay with SK-MEL-2 melanoma; 48% in the assay on EKVX NSCLC; 21.5% with SN12C renal; 45.6% with UO-31 renal; 56.9% with TK-10 renal; 27.1% in the assay with ACHN renal. Moreover, the growth was 38.8% with CAKI-1 renal, -6.52% (active) in the assay with A498 renal, 2.29% (active) in the assay on HL-60(TB) leukemia and 11.6% in the assay with CCRF-CEM leukemia.

In the case of `NC(=Nc1ccccc1)N[N+](=O)[O-]`, the growth is 127% in the assay on SK-MEL-2 melanoma; 94% in the assay with EKVX NSCLC; 102% with SN12C renal; 92% with UO-31 renal; 103% with TK-10 renal; 114% in the assay on ACHN renal. Moreover, the growth in the assay with CAKI-1 renal was 97.6%; in the assay on A498 renal, 110%; in the assay on HL-60(TB) leukemia it was 38.7%; in the assay with CCRF-CEM leukemia it was 52.1%.

As to `C/C(=C\c1ccn(-c2ccc(N)cc2C(F)(F)F)n1)[C@@H]1C[C@@H]2O[C@]2(C)CCC[C@H](C)[C@H](O)[C@@H](C)C(=O)C(C)(C)[C@@H](O)CC(=O)O1`, the growth in the assay on SK-MEL-2 melanoma was 18.1%; in the assay on EKVX NSCLC it was 33.7%; in the assay with SN12C renal it was 22.6%; in the assay with UO-31 renal it was 38.2%; with TK-10 renal, 39.8%; in the assay with ACHN renal, 50%. Moreover, the growth in the assay with CAKI-1 renal was 31.4%; in the assay with A498 renal, -4.95% (active); with HL-60(TB) leukemia, -0.118% (active); with CCRF-CEM leukemia, 16.3%.

As for `COc1cccc2c1c(C(=O)C(=O)Nc1cc(C)no1)cn2Cc1ccc(F)cc1`, the growth is 75.1% with SK-MEL-2 melanoma; 78.9% in the assay on EKVX NSCLC; 62.2% in the assay with SN12C renal; 57.5% in the assay with UO-31 renal; 82.6% with TK-10 renal; 88.6% in the assay on ACHN renal. The growth is 86.7% in the assay with CAKI-1 renal, 91.1% with A498 renal, 1.01% (active) in the assay on HL-60(TB) leukemia and 66.6% in the assay with CCRF-CEM leukemia.

For `Cc1sc2c(c1C)C(c1ccc(Cl)cc1)=N[C@@H](CC(=O)OC(C)(C)C)c1nnc(C)n1-2`, the growth in the assay with SK-MEL-2 melanoma is 48.8%; in the assay with EKVX NSCLC, 42.2%; with SN12C renal, 49.5%; in the assay with UO-31 renal, 13.4%; in the assay on TK-10 renal it was 22.5%; in the assay with ACHN renal, 31.1%. Moreover, the growth in the assay with CAKI-1 renal is 21.6%; in the assay on A498 renal, -11.8% (active); in the assay on HL-60(TB) leukemia, 4.3% (active); with CCRF-CEM leukemia it was 38.7%.

For the compound `CC[C@H](C)[C@H](NC(=O)[C@H]1CCCCN1C)C(=O)N(C)[C@H](C[C@@H](OC(C)=O)c1nc(C(=O)NC23CC(C(=O)OC)(C2)C3)cs1)C(C)C`, the growth with SK-MEL-2 melanoma was 29.5%; with EKVX NSCLC, 34.3%; with SN12C renal it was 32.7%; with UO-31 renal, 33.1%; in the assay with TK-10 renal it was 15.7%; with ACHN renal, 11.6%. For the same compound, the growth with CAKI-1 renal is 26.5%; in the assay on A498 renal, -7.99% (active); in the assay on HL-60(TB) leukemia, -37.2% (active); in the assay with CCRF-CEM leukemia, 1.09% (active).

As to `CCCCCCCCCCCCCCCCCC1OC[C@H](COC(=O)O[C@@H](C(=O)O[C@H]2C[C@@]3(O)[C@@H](OC(=O)c4ccccc4)[C@@H]4[C@]5(OC(C)=O)CO[C@@H]5C[C@H](O)[C@@]4(C)C(=O)[C@H](OC(C)=O)C(=C2C)C3(C)C)[C@@H](NC(=O)c2ccccc2)c2ccccc2)O1` (stereo not given in full), the growth in the assay on SK-MEL-2 melanoma is 75%; in the assay on EKVX NSCLC, 93.7%; with SN12C renal it was 56.8%; with UO-31 renal it was 98.1%; with TK-10 renal it was 99.8%; in the assay with ACHN renal, 96.2%. Further, the growth with CAKI-1 renal was 81%; with A498 renal it was 72%; in the assay with HL-60(TB) leukemia, 23.3%; in the assay with CCRF-CEM leukemia it was 44.8%.
